Data as given in publication PMC5540273 (PLoS ONE, 2017).
Several values for one entry are separate records, joined by “and”; a condition that tells them apart may be missing. Equal values may be shown once. Read-outs that look alike come from different tables or passages of the source.

Columns and labels:
FAK = tested on: T1, FAK; conditions: concentration: 1 μM, replicates: in singlicate; n = 1
T1 construct: gene PTK2

FER = conditions: n = 1
FES = conditions: concentration: 1 μM, replicates: in singlicate; n = 1
FGFR1 = conditions: concentration: 1 μM, replicates: in singlicate; n = 1
FGFR2 = conditions: concentration: 1 μM, replicates: in singlicate; n = 1
FGFR3 = conditions: n = 1
FGFR4 = conditions: n = 1
FGR = conditions: n = 1
FLT1 = conditions: n = 1
FLT3-autoinhibited = conditions: concentration: 1 μM, replicates: in singlicate; n = 1
[1] = concentration: 1 μM, replicates: in singlicate
[2] = concentration: 1 μM,replicates: in singlicate, 1 µM
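Note: KINOMEscan kinase panel screen.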

Row | Compound | %Inh (FAK) [%] | %Inh (FER; [1]) [%] | %Inh (FES) [%] | %Inh (FGFR1) [%] | %Inh (FGFR2) [%] | %Inh (FGFR3; [1]) [%] | %Inh (FGFR4; [1]) [%] | %Inh (FGR; [1]) [%] | %Inh (FLT1; [1]) [%] | %Inh (FLT3-autoinhibited) [%] | %Inh (FER; [2]) | %Inh (FGFR3; [2]) | %Inh (FGFR4; [2]) | %Inh (FGR; [2]) | %Inh (FLT1; [2])
1 | Cc1ccc(C(=O)Nc2ccc(Nc3ccnc4cc(-c5ccccn5)ccc34)cc2O)cc1.Cl [GW440146] | 0 | 30 | 0 | 1 | 0 | 0 | 0 | 59 | 28 | 0 |  |  |  |  | 
2 | O=C(Nc1n[nH]c2nc(-c3nccs3)c(Br)cc12)C1CC1 [SB-742251] | 0 | 0 | 12 | 0 | 0 | 0 | 10 | 29 | 36 | 0 |  |  |  |  | 
3 | Nc1nc(-c2nccs2)c(-c2ccnc3ccccc23)s1 [GW693542] | 0 | 15 | 0 | 8 | 0 | 0 | 8 | 9 | 24 | 0 |  |  |  |  | 
4 | COc1ccc(CNC(=O)NC2CCN(c3ccnc(Nc4cc(OC)c(OC)c(OC)c4)n3)C2)cc1 (stereo not drawn) [GSK1379748] | 0 | 0 | 7 | 0 | 2 | 9 | 15 | 14 | 20 | 3 |  |  |  |  | 
5 | O=C(Nc1ccccc1)Nc1cccc(Oc2ccc3nccn3n2)c1 | 0 | 0 | 0 | 13 | 9 | 0 | 0 | 18 | 96.8 | 0 |  |  |  |  | 
6 | Cc1cc(NCC(c2ccccc2)c2ccccc2)nc(NCc2ccc(C(F)(F)F)cc2)n1 [GW497681] | 0 | 0 | 0 | 0 | 0 | 20 | 1 | 20 | 11 | 0 |  |  |  |  | 
7 | COc1cccc(-c2cc(-c3c[nH]nc3-c3ccccn3)ccn2)c1 [GW680338] | 0 | 0 | 9 | 0 | 0 | 1 | 6 | 19 | 3 | 0 |  |  |  |  | 
8 | COc1cccc(NC(=O)NC2CCN(c3ccnc(Nc4ccc(F)cc4)n3)C2)c1 (stereo not drawn) [GSK1379721] | 0 | 0 | 0 | 0 | 0 | 6 | 1 | 0 | 11 | 0 |  |  |  |  | 
9 | O=C(Nc1n[nH]c2nc(-c3nccs3)c(Br)cc12)C1CCCC1 [SB-742609] | 0 | 0 | 0 | 0 | 0 | 0 | 12 | 20 | 29 | 10 |  |  |  |  | 
10 | Cc1ccccc1-n1cnc2c(N)ncnc21 [SKF-97510] | 0 | 4 | 0 | 0 | 0 | 0 | 0 | 0 | 0 | 0 |  |  |  |  | 
11 | COc1ccc(Nc2nccc(-c3cccc(NC(=O)c4cc5cc(F)ccc5[nH]4)c3)n2)cc1 [GSK1229782] | 1 | 43 | 27 | 21 | 0 | 13 | 2 | 60 | 17 | 0 |  |  |  |  | 
12 | O=C(Nc1ccc2c(c1)OCO2)NC1CCN(c2ccnc(Nc3ccc(F)cc3)n2)C1 (stereo not drawn) [GSK1379724] | 0 | 7 | 15 | 0 | 0 | 7 | 7 | 11 | 19 | 0 |  |  |  |  | 
13 | CS(=O)(=O)c1ccc(-c2nc3n(c2-c2ccncc2)CCC3)cc1 [SKF-105942] | 0 | 1 | 22 | 0 | 0 | 2 | 18 | 43 | 11 | 0 |  |  |  |  | 
14 | CC(C)(C)c1ccc(C(=O)Nc2cn3cc(-c4cccnc4)ccc3n2)cc1 | 12 | 0 | 29 | 27 | 21 | 16 | 0 | 19 | 22 | 0 |  |  |  |  | 
15 | O=C(Nc1n[nH]c2cc(-c3cccc(F)c3F)ccc12)C1CC1 [SB-733894] | 3 | 0 | 53 | 0 | 0 | 0 | 0 | 61 | 0 | 12 |  |  |  |  | 
16 | CSc1nn2c(=O)cc(N3CCOCC3)nc2n1Cc1cccc(C(F)(F)F)c1C [GSK2363608] | 0 |  | 0 | 0 | 0 |  |  |  |  | 0 | 25% and 1% | 17% and 4% | 5% and 14% | 31% and 32% | 26% and 10%
17 | Cn1cncc1-c1ccc2ncnc(Nc3ccc(OCc4ccccc4)cc3)c2c1 [GW320571] | 0 | 25 | 0 | 2 | 13 | 31 | 14 | 15 | 27 | 0 |  |  |  |  | 
18 | NC(=O)c1nnc2ccccc2c1N | 12 | 0 | 4 | 41 | 7 | 90 | 0 | 21 | 7 | 16 |  |  |  |  | 
